Eight compounds from PubChem BioAssay (Tox21) can be followed below.

The structures appear in SMILES notation. Values without a mark were called inactive. Results filed as inconclusive are left out. Active and inactive are the calls of the source. Unless noted, calls come from the whole dose curve.

The nature of assay [1]: Nuclear factor erythroid 2-related factor 2/antioxidant responsive element (Nrf2/ARE) small molecule agonists: qHTS cell viability counter screen in human keratinocytes (AID 1919968; active = well fitted curve in the direction sought with a large enough effect in the repeat runs; an effect the other way counts as inactive or inconclusive; note: nearly all actives have a fitted effect of over 55% in size; note: potency is the fitted concentration of half-maximal effect). The gist of the method:
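KeratinoSens cells (HaCaT keratinocytes stably carrying an ARE-luciferase reporter) were seeded at 1,500 cells/well and rested 5 h at 37 C/5% CO2. They were then exposed to compounds in DMSO for 23 h. Viability was read by CellTiter-Fluor fluorescence after 1 h.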
(Quantitative high-throughput screening tests each substance at several concentrations.)

Assay [2] deals with Gonadotropin-releasing hormone receptor (Homo sapiens) (UniProt P30968). Description: Human gonadotropin-releasing hormone receptor (GnRHR) small molecule agonists, calcium flux assay in GnRHR-HEK293 cells (AID 1920063). Note: nearly all actives have a fitted effect of over 35% in size. The gist of the method: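 HEK293 cells stably expressing human GnRHR were plated 18 h at 37 °C, loaded with calcium dye 1 h at 37 °C, then given compound in agonist mode; fluorescence (Ex/Em 480/540) read kinetically for 3 min at 1 s intervals.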
In general terms: Calcium assays in cells follow changes in intracellular calcium, usually with a dye or a luminescent sensor.

The target in assay [3] is KiSS-1 receptor (Homo sapiens) (UniProt Q969F8). Description: Human kisspeptin (KISS1R) small molecule agonists, calcium flux assay in KISS1R-HEK293 cells (AID 1920064; active = well fitted curve in the direction sought with a large enough effect in the repeat runs; an effect the other way counts as inactive or inconclusive). In short, it runs like this:
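HEK293 cells stably expressing human KISS1R were plated 18 h at 37 °C, loaded with calcium dye for 1 h at 37 °C, then given compound by pin tool. Fluorescence (Ex/Em 480/540) was read kinetically for 3 min.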

Assay [4] is described as follows: G protein-coupled receptor (GPCR) small molecule agonists, calcium flux assay: HEK293 wild type cell line counter screen (AID 1920065). The gist of the method:
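Cells were plated and cultured 18 h at 37 C/5% CO2, then loaded with calcium dye for 1 h at 37 C. Compounds in DMSO were pin-transferred in agonist mode, and fluorescence (Ex/Em 480/540) was read kinetically for 3 min at 1 s intervals.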

Assay [5] in a line: p53 small molecule agonists, cell-based qHTS assay with human liver microsomes (AID 1963577).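 Note: p53 response element beta-lactamase reporter cells with liver microsomes plus NADPH.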 In short, it runs like this:
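Steps: plate p53RE-bla cells, incubate 5 h at 37 C; add compound in DMSO; add microsomes (0.5 mg/mL final) and NADPH (0.5 mg/mL final); incubate 16 h at 37 C; add LiveBLAzer, 2 h RT; read fluorescence.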

The nature of assay [6]: p53 small molecule agonists, cell-based qHTS assay with human liver microsomes: qHTS cell viability counter screen (AID 1963579). Note: nearly all actives have a fitted effect of over 45% in size. In short, it runs like this: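 After the 460/530 nm beta-lactamase read, CellTiter-Glo was added to the same wells and luminescence measured after 30 min at room temperature, giving viability of p53RE-bla cells treated 16 h with compounds plus microsomes and NADPH.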

Assay [7] can be described thus: p53 small molecule agonists, cell-based qHTS assay with rat liver microsomes: qHTS cell viability counter screen (AID 1963580). Note: nearly all actives have a fitted effect of over 45% in size. In short, it runs like this: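 In HCT-116 cells carrying a p53 response element-bla reporter, compounds were metabolically activated in situ by rat liver microsomes with NADPH over 16 h. Cell ATP content then served as the cytotoxicity measure.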

Assay [8] in a line: p53 small molecule agonists, cell-based qHTS assay: qHTS cell viability counter screen (AID 1963581). Note: nearly all actives have a fitted effect of over 45% in size. The gist of the method: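 p53RE-bla HCT-116 cells were exposed to compounds for 16 h at 37 C; after the beta-lactamase FRET read in the same wells, CellTiter-Glo was added and luminescence (intracellular ATP) read after 30 min at room temperature.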
Assay [9] can be described thus: p53 small molecule agonists, cell-based qHTS assay (AID 1963582; active = well fitted activation curve with a large enough effect in the signal ratio in the repeat runs, not every such curve was filed as active; the % refers to the signal ratio). The gist of the method: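 p53RE-bla beta-lactamase reporter cells rested 5 h at 37 C/5% CO2, then received compounds in DMSO by pin transfer and were incubated 16 h at 37 C. LiveBLAzer B/G FRET substrate was loaded for 2 h at room temperature before fluorescence reading.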
Assay [10] has as its target 5-hydroxytryptamine receptor 2A (Homo sapiens) (UniProt P28223). Kind of assay: 5-hydroxytryptamine receptor 2A (HTR2A) small molecule antagonists, cell-based qHTS assay (AID 1963586). Note: nearly all actives have a fitted effect of over 45% in size. The gist of the method: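 Antagonist-mode intracellular calcium assay: DOI (4 nM) added after 5 min compound pre-incubation at room temperature to dye-loaded HTR2A-CHO cells. Fluorescence followed for 3 min, sampled every second.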

The target is the same in assay [11]. Description: 5-hydroxytryptamine receptor 2A (HTR2A) small molecule agonists, cell-based qHTS assay (AID 1963587). Note: nearly all actives have a fitted effect of over 30% in size. In short, it runs like this: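 HTR2A-CHO cells, plated 18 h at 37 C/5% CO2, dye-loaded 1 h at 37 C; compounds in DMSO added by pin tool (agonist mode). Intracellular calcium flux read as kinetic fluorescence on FDSS over 2 min at 1 s intervals.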

Assay [12] concerns the target Muscarinic acetylcholine receptor M1 (Homo sapiens) (UniProt P11229). Description: Cholinergic receptor muscarinic 1 (CHRM1) small molecule antagonists, cell-based qHTS assay (AID 1963588). Note: nearly all actives have a fitted effect of over 40% in size. The gist of the method: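 CHRM1-CHO calcium-flux assay, antagonist mode. Cells were seeded 18 h, dye-loaded 1 h at 37 C and given compound for 5 min at RT, then acetylcholine was added at 50nM. FDSS fluorescence was read 3 min; 15 concentrations, three runs.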

Assay [13] shares this target. Kind of assay: Cholinergic receptor muscarinic 1 (CHRM1) small molecule agonists, cell-based qHTS assay (AID 1963589). Note: nearly all actives have a fitted effect of over 35% in size. The gist of the method:
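CHO cells stably expressing human CHRM1, seeded 18 h at 37 C/5% CO2, dye-loaded 1 h at 37 C, then given compound in agonist mode; intracellular calcium fluorescence read kinetically at 1 s intervals. Fifteen concentrations, three independent runs.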

Assay [14] in a line: cAMP Responsive Elements (CRE) small molecule agonists, cell-based qHTS assay (AID 1963590). In short, it runs like this: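 CRE-bla HEK 293T cells in DMEM with 10% dialyzed FBS, NEAA, pyruvate and 25 mM HEPES were plated 18 h at 37 C/5% CO2, then exposed to compounds in DMSO for 3 h before LiveBLAzer B/G FRET substrate addition.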
A short description of assay [15]: cAMP Responsive Elements (CRE) small molecule antagonists, cell-based qHTS assay (AID 1963591; active = well fitted inhibition curve with a large enough effect in the signal ratio in the repeat runs, not every such curve was filed as active; the % refers to the signal ratio). The gist of the method:
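CRE-bla HEK293T cells were plated 18 h at 37 °C/5% CO2, pinned with compound in DMSO, then stimulated with NKH477 at 0.25 uM final for 3 h. LiveBLAzer B/G FRET substrate was added and plates incubated 2 h at room temperature.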

The target in assay [16] is Beta-2 adrenergic receptor (Homo sapiens) (UniProt P07550). Kind of assay: Adrenergic beta2 receptor (ADRB2) small molecule antagonists, cell-based qHTS assay (AID 1963592). Note: series mostly up to about 92 µM; nearly all actives have a fitted effect of over 50% in size. The gist of the method:
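Cells (CHO, stable ADRB2 overexpression) incubated 18-20hr at 37C; compounds added from DMSO; agonist mix (1nM isoproterenol, 100uM IBMX, 25uM Ro-20-1724) added; 0.5hr RT; d2-cAMP and anti-cAMP-cryptate added; 1hr RT; 665/615 nm read.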

Assay [17] has as its target D(2) dopamine receptor (Homo sapiens) (UniProt P14416). Kind of assay: Dopamine D2 receptor (DRD2) small molecule agonists, cell-based qHTS assay (AID 1963594). Note: nearly all actives have a fitted effect of over 35% in size. The gist of the method: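 HEK293 cells stably expressing DRD2 were cultured 24 h at 37 C, then given Ro20-1724 (0.1 mM final) and compounds for 10 min at room temperature. NKH477 (200nM) was then added for 30 min. cAMP was read by HTRF.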

For assay [18] the target is unchanged. Description: Dopamine D2 receptor (DRD2) small molecule antagonists, cell-based qHTS assay (AID 1963595; active = well fitted inhibition curve with a large enough effect in the signal ratio in the repeat runs, with a control signal flat; the % refers to the signal ratio). The gist of the method:
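In this cell-based antagonist screen, compounds act for 10 min at room temperature before a 30 min challenge with 12 nM quinpirole and 200 nM NKH477. cAMP is quantified by HTRF competition in DRD2-HEK293 cells containing 0.1 mM Ro20-1724.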

A short description of assay [19]: p53 small molecule agonists, cell-based qHTS assay with rat liver microsomes (AID 1963578). The gist of the method: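 Metabolic activation is supplied by rat liver microsomes with NADPH (each 0.5 mg/mL final). p53RE-bla cells incubate with compound 16 h at 37 C; reporter activity is measured by LiveBLAzer fluorescence.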
For assay [20], the target named is Beta-2 adrenergic receptor (Homo sapiens) (UniProt P07550). Kind of assay: Adrenergic beta2 receptor (ADRB2) small molecule agonists, cell-based qHTS assay (AID 1963593).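 Note: CHO cells stably overexpressing human ADRB2.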 The gist of the method: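 CHO cells stably over-expressing ADRB2 were plated overnight at 37C, then dosed with compounds plus a stimulation mix containing 100uM IBMX and 25uM Ro-20-1724 for 0.5hr at room temperature. cAMP was measured by HTRF competition, 1hr.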
% is set by controls: 0 for no effect and ±100 for the full control effect.

D(2) dopamine receptor (Homo sapiens), sequence (P14416 whole entry, looked up): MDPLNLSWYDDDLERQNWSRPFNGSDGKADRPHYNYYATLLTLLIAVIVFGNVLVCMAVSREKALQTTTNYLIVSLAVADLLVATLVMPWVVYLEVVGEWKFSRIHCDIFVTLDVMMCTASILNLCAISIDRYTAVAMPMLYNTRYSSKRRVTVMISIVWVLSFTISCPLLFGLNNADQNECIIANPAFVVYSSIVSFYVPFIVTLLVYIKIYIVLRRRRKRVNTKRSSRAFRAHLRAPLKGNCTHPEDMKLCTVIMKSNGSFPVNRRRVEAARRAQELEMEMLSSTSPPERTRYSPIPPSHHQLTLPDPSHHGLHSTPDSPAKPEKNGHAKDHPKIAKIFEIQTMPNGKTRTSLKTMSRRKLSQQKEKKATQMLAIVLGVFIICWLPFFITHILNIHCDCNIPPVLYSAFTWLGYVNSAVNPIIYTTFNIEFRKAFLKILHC
Beta-2 adrenergic receptor (Homo sapiens), sequence (P07550 whole entry, looked up): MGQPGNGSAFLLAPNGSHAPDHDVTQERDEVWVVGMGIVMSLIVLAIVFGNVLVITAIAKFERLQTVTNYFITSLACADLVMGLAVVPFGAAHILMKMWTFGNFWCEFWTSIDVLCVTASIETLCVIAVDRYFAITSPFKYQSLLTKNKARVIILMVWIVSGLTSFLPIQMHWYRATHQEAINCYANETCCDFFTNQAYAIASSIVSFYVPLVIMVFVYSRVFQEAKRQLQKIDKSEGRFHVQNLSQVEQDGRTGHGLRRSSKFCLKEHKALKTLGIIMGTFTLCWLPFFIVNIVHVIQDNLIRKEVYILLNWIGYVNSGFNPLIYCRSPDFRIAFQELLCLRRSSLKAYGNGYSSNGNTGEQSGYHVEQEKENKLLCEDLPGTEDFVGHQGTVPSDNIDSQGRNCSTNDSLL
5-hydroxytryptamine receptor 2A (Homo sapiens), sequence (P28223 whole entry, looked up): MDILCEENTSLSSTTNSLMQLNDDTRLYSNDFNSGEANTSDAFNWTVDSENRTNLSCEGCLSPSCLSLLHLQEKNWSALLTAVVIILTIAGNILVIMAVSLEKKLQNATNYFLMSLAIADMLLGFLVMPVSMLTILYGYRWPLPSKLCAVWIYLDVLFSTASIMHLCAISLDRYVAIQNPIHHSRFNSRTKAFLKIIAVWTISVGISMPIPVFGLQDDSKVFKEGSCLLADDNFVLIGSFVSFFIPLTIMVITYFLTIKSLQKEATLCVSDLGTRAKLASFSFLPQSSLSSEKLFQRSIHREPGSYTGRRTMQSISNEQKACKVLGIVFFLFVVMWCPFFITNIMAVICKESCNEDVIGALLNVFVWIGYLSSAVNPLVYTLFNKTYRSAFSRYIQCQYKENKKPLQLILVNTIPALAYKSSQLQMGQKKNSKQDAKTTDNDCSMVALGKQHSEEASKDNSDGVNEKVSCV
Gonadotropin-releasing hormone receptor (Homo sapiens), sequence (P30968 whole entry, looked up): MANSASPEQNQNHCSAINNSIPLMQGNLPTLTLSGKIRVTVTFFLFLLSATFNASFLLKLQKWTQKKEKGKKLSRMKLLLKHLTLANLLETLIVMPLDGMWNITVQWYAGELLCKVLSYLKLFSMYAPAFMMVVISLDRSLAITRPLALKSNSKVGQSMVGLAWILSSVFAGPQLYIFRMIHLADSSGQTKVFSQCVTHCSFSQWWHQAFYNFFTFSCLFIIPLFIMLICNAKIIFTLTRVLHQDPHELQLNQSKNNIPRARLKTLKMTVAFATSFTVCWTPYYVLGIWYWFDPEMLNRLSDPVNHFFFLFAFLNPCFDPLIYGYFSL
Muscarinic acetylcholine receptor M1 (Homo sapiens), sequence (P11229 whole entry, looked up): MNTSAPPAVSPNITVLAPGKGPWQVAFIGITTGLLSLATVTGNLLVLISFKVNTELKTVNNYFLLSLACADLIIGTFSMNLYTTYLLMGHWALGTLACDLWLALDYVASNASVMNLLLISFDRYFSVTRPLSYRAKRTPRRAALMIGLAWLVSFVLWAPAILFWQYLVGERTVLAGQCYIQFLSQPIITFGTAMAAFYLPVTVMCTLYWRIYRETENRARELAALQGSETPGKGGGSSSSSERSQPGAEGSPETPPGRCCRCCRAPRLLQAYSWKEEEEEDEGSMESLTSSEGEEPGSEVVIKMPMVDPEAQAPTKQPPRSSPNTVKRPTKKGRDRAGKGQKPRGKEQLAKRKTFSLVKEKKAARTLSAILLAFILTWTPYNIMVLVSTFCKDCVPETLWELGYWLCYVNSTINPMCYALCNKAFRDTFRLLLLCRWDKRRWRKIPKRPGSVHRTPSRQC
KiSS-1 receptor (Homo sapiens), sequence (Q969F8 whole entry, looked up): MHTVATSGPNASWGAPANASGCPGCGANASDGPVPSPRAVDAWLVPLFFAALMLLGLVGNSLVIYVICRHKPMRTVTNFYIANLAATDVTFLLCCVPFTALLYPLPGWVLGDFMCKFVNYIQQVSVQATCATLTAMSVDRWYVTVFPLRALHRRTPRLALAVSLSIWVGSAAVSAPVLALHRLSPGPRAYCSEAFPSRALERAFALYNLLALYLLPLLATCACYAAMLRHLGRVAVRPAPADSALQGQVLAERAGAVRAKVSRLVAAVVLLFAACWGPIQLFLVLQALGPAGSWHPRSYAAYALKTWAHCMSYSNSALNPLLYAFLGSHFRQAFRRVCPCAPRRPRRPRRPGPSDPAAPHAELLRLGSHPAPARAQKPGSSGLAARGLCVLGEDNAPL

For the compound `COC(=O)/C=C(\C)CCC=C(C)C`, the Potency result in assay [1], in [2], in [3], in assay [4], in assay [5] and in assay [6] was “inactive” each time. Moreover, the Potency entry in assay [7], in [8], in assay [9], in assay [10], in [11] and in assay [12] was “inactive” each time. Also, the Potency result in assay [13], in [14], in [15], in assay [16], in assay [17] and in assay [18] was “inactive” each time.

Take `CCOC(=O)[C@@H](C)Oc1ccc(Oc2nc3ccc(Cl)cc3o2)cc1`: the Potency result in assay [1], in [2], in assay [3], in [4], in assay [5] and in [6] was “inactive” throughout. Besides, the Potency result in assay [7], in [8], in assay [9], in assay [10], in assay [11] and in [12] was “inactive” throughout. The Potency result in [13], in [15], in [16], in assay [17] and in assay [18] was “inactive” throughout.

`CC(=O)Oc1ccc(C(=C2CCCCC2)c2ccc(OC(C)=O)cc2)cc1`: the Potency result in assay [1], in assay [2], in assay [3], in assay [4], in assay [19] and in assay [6] was “inactive” throughout. Also, the Potency entry in [7], in assay [8], in assay [9], in assay [10], in assay [11] and in assay [12] was “inactive” each time. Also, the Potency result in assay [13], in [14], in [15], in [16], in assay [20] and in assay [17] was “inactive” in each case. The Potency result in [18] is “inactive”.

As to `O=c1[nH]nc(-c2ccc([N+](=O)[O-])o2)o1`, the Potency result in [1], in assay [2], in [3], in [4], in assay [19] and in [6] was “inactive” each time. Besides, the Potency result in [7], in [8], in assay [9], in [10], in assay [11] and in [12] was “inactive” throughout. In addition, the Potency result in [13], in [16], in assay [17] and in assay [18] was “inactive” throughout.

As to `c1csc(SSc2cccs2)c1`, the Potency in assay [1] is 15.4 µM (active). Besides, the Potency result in [2], in [3], in assay [4], in assay [5], in [6] and in [8] was “inactive” each time. For the same compound, the Potency entry in assay [9], in assay [11], in assay [12], in assay [13], in assay [15] and in assay [16] was “inactive” throughout. Besides, the Potency entry in assay [20] and in assay [18] was “inactive” each time.

`C=CCCCCCC`: the Potency result in assay [1], in [2], in assay [3], in assay [4], in assay [5] and in [9] was “inactive” in each case. The Potency entry in [10], in [11], in assay [12], in assay [13], in assay [14] and in [15] was “inactive” each time. Also, the Potency entry in assay [16], in assay [20], in assay [17] and in assay [18] was “inactive” throughout.

For `CO`, the Potency entry in [1], in [2], in [3], in assay [4], in assay [5] and in assay [6] was “inactive” each time. For the same compound, the Potency entry in assay [7], in assay [8], in assay [9], in assay [10], in [11] and in assay [14] was “inactive” in each case. Further, the Potency result in assay [16], in [17] and in assay [18] was “inactive” throughout.

As for `c1ccc2sc(SSc3nc4ccccc4s3)nc2c1`, the activity change, negative = cytotoxicity in assay [1] is 22.3% [at 19 µM]; in assay [6], -2.64% [at 13.5 µM]; in [7], 0.0229% [at 13.5 µM]; in assay [8] it was -1.21% [at 13.5 µM]. Besides, the activity change in assay [2] was -1.6% [at 11.8 µM, active compounds read high]. In addition, the activation is 4.25% [at 15.8 µM] in [3]; 0.255% [at 11.8 µM] in [4]; -0.548% [at 13.6 µM] in [19]; 0.366% [at 13.5 µM] in [9]; -0.0759% [at 19 µM] in assay [14]; 0.998% [at 19 µM] in [20]. For the same compound, the activation in [17] is 10.5% [at 19 µM]. Besides, the results for the activity change, negative = inhibition in assay [15] and in assay [16] were 0.327% [at 18.9 µM] and 1.66% [at 19 µM], respectively.
